Consider 35 targets from the supplement of paper PMC12819154, “High-throughput peptide-centric local stability assay extends protein–ligand identification to membrane proteins, tissues and bacteria” (Nature Structural & Molecular Biology, 2025).

Sequence of UniProt P26149 (P26149 whole entry): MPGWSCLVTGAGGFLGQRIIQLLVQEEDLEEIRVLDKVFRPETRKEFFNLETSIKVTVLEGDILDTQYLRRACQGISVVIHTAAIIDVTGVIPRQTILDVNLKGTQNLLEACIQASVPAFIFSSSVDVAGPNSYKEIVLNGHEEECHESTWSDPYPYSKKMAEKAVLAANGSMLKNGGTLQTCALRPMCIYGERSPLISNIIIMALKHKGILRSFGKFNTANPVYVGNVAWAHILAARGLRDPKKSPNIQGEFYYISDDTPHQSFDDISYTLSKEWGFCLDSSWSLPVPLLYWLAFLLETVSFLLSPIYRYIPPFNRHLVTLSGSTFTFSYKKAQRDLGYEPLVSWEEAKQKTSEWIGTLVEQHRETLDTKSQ
Sequence of UniProt Q9D517 (Q9D517 whole entry): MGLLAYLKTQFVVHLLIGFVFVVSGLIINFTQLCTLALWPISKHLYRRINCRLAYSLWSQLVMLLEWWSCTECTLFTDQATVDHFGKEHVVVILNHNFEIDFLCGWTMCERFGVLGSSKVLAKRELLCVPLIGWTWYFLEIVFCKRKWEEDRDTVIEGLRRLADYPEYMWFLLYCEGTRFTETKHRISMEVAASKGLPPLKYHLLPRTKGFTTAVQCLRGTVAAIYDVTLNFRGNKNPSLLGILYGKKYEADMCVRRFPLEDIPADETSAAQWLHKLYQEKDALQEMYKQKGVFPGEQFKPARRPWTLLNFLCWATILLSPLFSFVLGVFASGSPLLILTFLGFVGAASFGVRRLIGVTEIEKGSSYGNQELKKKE
Sequence of UniProt Q5SW19 (Q5SW19 whole entry): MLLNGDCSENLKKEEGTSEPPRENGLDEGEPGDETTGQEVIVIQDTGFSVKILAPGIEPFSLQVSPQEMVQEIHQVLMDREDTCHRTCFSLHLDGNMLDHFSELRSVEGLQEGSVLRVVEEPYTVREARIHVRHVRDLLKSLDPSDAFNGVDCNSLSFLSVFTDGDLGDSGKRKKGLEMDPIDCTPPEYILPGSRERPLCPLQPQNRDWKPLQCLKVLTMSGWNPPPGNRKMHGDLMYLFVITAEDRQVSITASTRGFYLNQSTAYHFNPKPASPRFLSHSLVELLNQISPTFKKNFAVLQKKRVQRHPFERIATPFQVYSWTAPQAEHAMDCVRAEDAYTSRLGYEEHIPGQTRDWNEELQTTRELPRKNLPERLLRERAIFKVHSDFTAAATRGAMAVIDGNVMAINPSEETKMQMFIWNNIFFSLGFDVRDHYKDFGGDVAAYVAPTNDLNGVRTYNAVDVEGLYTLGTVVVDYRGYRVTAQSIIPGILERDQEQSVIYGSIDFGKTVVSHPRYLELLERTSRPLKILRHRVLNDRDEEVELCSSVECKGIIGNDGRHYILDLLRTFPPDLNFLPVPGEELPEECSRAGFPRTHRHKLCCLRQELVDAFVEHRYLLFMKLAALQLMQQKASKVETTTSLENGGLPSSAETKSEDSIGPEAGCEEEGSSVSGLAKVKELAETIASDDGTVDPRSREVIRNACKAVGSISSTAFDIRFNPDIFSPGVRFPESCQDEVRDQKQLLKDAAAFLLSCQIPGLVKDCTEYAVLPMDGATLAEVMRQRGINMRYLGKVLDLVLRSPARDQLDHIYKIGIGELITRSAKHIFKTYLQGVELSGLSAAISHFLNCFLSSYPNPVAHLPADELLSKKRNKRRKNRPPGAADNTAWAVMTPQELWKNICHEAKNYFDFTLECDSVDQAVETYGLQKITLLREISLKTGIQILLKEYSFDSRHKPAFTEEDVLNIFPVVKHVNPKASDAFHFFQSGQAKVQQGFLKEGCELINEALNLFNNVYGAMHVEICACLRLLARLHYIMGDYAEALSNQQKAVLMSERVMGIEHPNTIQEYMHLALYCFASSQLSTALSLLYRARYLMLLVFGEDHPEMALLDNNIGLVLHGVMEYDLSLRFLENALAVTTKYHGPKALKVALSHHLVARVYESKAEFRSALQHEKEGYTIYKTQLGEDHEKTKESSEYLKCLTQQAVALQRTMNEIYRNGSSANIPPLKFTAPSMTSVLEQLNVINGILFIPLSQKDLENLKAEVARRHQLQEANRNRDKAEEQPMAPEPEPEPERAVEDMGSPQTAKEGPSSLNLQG
Sequence of UniProt P35917 (P35917 whole entry): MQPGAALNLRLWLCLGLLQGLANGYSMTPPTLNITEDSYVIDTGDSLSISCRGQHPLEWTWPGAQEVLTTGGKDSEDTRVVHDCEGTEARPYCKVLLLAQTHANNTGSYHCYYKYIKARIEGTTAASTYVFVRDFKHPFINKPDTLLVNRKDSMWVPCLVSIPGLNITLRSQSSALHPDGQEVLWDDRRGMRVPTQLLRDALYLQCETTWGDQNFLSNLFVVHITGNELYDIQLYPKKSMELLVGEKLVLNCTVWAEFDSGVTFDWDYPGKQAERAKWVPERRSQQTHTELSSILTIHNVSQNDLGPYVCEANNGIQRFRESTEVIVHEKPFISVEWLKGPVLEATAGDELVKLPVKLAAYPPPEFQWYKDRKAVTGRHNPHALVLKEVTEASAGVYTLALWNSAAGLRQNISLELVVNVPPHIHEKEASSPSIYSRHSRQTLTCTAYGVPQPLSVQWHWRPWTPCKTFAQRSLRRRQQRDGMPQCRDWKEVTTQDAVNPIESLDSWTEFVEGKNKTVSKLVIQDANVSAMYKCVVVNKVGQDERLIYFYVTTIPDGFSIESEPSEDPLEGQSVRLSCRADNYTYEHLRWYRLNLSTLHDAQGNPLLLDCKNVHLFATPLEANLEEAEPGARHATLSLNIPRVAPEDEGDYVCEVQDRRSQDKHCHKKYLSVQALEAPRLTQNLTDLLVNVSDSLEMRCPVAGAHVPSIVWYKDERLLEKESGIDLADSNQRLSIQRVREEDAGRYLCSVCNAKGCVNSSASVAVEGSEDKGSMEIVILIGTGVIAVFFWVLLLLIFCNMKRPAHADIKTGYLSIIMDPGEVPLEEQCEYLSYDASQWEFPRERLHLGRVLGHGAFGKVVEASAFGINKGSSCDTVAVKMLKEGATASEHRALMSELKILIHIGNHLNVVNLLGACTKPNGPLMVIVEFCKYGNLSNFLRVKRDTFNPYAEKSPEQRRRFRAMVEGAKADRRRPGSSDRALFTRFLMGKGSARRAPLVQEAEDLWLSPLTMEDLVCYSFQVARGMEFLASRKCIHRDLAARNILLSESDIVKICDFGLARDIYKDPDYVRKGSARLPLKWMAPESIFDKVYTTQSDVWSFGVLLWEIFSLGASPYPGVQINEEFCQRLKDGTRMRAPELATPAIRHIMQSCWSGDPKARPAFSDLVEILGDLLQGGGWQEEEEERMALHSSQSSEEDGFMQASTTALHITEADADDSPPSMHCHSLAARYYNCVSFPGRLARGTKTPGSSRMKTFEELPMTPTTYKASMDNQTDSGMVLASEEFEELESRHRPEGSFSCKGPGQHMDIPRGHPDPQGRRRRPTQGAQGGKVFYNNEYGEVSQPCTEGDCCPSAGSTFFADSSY
Sequence of UniProt Q64464 (Q64464 whole entry): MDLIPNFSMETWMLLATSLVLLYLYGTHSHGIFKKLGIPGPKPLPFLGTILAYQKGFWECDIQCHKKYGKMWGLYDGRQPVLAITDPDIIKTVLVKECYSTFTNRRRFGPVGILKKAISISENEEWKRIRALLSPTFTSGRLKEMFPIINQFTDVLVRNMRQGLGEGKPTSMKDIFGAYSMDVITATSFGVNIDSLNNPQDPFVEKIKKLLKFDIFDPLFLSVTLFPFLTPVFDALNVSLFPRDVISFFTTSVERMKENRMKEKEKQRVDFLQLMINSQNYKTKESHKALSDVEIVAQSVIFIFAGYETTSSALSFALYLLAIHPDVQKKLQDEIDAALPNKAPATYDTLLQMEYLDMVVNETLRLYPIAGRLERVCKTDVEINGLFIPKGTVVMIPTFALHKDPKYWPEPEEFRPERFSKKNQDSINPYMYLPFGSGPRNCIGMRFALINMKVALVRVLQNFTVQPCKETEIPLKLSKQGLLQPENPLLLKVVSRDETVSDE
Sequence of UniProt Q6XUX1 (Q6XUX1 whole entry): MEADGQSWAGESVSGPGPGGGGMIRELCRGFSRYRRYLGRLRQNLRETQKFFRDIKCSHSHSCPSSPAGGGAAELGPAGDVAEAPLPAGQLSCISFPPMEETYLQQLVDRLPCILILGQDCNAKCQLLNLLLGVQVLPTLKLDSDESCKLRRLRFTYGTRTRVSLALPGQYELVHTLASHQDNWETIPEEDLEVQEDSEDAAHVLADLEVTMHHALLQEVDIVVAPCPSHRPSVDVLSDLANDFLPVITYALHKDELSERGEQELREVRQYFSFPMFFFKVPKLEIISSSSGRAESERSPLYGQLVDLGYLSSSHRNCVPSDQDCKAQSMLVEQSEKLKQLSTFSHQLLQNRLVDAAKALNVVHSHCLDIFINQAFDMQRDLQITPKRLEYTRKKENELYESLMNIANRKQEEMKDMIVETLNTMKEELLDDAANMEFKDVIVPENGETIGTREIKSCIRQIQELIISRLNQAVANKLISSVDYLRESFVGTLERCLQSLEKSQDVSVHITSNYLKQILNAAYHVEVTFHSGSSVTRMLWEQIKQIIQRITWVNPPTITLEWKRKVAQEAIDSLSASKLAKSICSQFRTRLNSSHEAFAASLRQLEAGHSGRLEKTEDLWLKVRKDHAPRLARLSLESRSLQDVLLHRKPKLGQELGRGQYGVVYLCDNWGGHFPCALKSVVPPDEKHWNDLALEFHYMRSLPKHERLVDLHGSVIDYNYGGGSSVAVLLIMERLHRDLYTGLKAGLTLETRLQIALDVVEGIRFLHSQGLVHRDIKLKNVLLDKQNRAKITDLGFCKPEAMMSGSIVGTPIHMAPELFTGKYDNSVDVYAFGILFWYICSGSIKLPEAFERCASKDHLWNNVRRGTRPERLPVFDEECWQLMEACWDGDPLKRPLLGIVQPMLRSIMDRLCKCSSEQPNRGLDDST
Sequence of UniProt Q9Z1R3 (Q9Z1R3 whole entry): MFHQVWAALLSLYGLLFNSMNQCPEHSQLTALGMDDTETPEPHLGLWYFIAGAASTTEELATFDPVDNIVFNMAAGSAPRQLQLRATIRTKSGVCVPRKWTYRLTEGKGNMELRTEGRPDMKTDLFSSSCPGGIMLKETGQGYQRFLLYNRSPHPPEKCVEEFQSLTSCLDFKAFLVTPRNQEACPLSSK

Compound in this assay: CN[C@@H]1C[C@H]2O[C@@](C)([C@@H]1OC)n1c3ccccc3c3c4c(c5c6ccccc6n2c5c31)C(=O)NC4 [staurosporine]
The assay can be described thus: log2 fold change of tryptic peptide abundance, ligand vs vehicle (limited proteolysis) (log2 ratio); higher = more trypsin-susceptible (destabilized). The following applies: ligand concentration: 20 uM; sample: mouse liver crude lysate; replicate design: treated separately.
Consider “UniProt Q64464 (peptide sequence: ALLSPTFTSGR, peptide start residue: 131)”, for which the log2 fold change is -0.724.

With “UniProt Q99LB7 (peptide sequence: AYGIESHVLSPAETK, peptide start residue: 175)”, the log2 fold change is -0.446.

As for “UniProt Q9R0T8 (peptide sequence: DIKPGNIMR, peptide start residue: 135)”, the log2 fold change was -1.44.

“UniProt Q64310 (peptide sequence: SMFAGVPTMR, peptide start residue: 140)”: the log2 fold change worked out at 0.247.

For “UniProt Q91VF2 (peptide sequence: TSNMENIK, peptide start residue: 105)”, the log2 fold change amounted to 0.598.

“UniProt P12367 (peptide sequence: IVDVIGEK, peptide start residue: 270)”: the log2 fold change amounted to 0.593.

For “UniProt Q9D517 (peptide sequence: GLPPLKYHLLPR, peptide start residue: 196)”, the log2 fold change stood at 0.633.

Regarding “UniProt O54988 (peptide sequence: WSSNFKDFLR, peptide start residue: 261)”, the log2 fold change was -3.04.

Take “UniProt Q5SW19 (peptide sequence: YLELLER, peptide start residue: 517)”: the log2 fold change is -0.493.

Take “UniProt Q8BH59 (peptide sequence: LQVAGEITTGPR, peptide start residue: 457)”: the log2 fold change turned out to be 0.568.

For “UniProt Q91YH5 (peptide sequence: ALASVLLQDHIR, peptide start residue: 45)”, the log2 fold change was 0.309.

In the case of “UniProt P41216 (peptide sequence: WLLDFASK, peptide start residue: 389)”, the log2 fold change came to 0.328.

For the target “UniProt Q9DCZ4 (peptide sequence: TQLEENISQLR, peptide start residue: 58)”, the log2 fold change worked out at 0.253.

Regarding “UniProt Q99JT2 (peptide sequence: LADFGVAGQLTDTQIKR, peptide start residue: 156)”, the log2 fold change was -0.843.

With “UniProt Q9Z1R3 (peptide sequence: TEGRPDMK, peptide start residue: 115)”, the log2 fold change turned out to be 1.56.

Turning to “UniProt Q9WVD5 (peptide sequence: TYSQVGFR, peptide start residue: 54)”, the log2 fold change was -1.35.

On to “UniProt P97742 (peptide sequence: IWMAMVK, peptide start residue: 149)”, for which the log2 fold change was found to be 0.562.

As to “UniProt Q8C5L7 (peptide sequence: NGAQIAEGFR, peptide start residue: 267)”, the log2 fold change turned out to be 0.659.

With “UniProt Q9WUN2 (peptide sequence: VFNNISFLRPVDVQMR, peptide start residue: 39)”, the log2 fold change is -2.34.

Take “UniProt O54785 (peptide sequence: GFFGQAIK, peptide start residue: 340)”: the log2 fold change is -0.88.

Turning to “UniProt P35917 (peptide sequence: VLGHGAFGK, peptide start residue: 850)”, the log2 fold change was found to be 1.38.

As to “UniProt Q9DCW4 (peptide sequence: VDLLFLGK, peptide start residue: 117)”, the log2 fold change is 0.27.

Turning to “UniProt Q8VEB1 (peptide sequence: DLKPENILLDDYGHIR, peptide start residue: 311)”, the log2 fold change was -0.743.

As to “UniProt P11440 (peptide sequence: IGEGTYGVVYK, peptide start residue: 10)”, the log2 fold change was -2.03.

As for “UniProt Q4LDG0 (peptide sequence: NQPFLGYR, peptide start residue: 501)”, the log2 fold change came to 0.345.

For the target “UniProt Q7TT50 (peptide sequence: FQFPSHVTDVSEEAK, peptide start residue: 300)”, the log2 fold change is -1.06.

For “UniProt Q6XUX1 (peptide sequence: SLQDVLLHR, peptide start residue: 640)”, the log2 fold change was -1.84.

“UniProt Q03963 (peptide sequence: DLKPGNIFLVDER, peptide start residue: 376)”: the log2 fold change is -1.55.

On to “UniProt Q60772 (peptide sequence: LGNPEIAR, peptide start residue: 47)”, for which the log2 fold change came to 0.494.

Regarding “UniProt Q9WVJ2 (peptide sequence: GSIDEVDKR, peptide start residue: 322)”, the log2 fold change was -0.456.

For the target “UniProt Q8VCC2 (peptide sequence: LAELFTNQR, peptide start residue: 97)”, the log2 fold change was -0.315.

Regarding “UniProt Q9Z2W1 (peptide sequence: GSFGEVYK, peptide start residue: 29)”, the log2 fold change is -2.09.

With “UniProt Q9JHU3 (peptide sequence: HVETGEIVALKK, peptide start residue: 23)”, the log2 fold change is -2.31.

As to “UniProt P34914 (peptide sequence: NWKWSCK, peptide start residue: 471)”, the log2 fold change is 0.437.

For “UniProt P26149 (peptide sequence: YIPPFNR, peptide start residue: 311)”, the log2 fold change was 0.476.
